Experimental findings from the supplement of paper PMC6555819 are described below.

This assay relates to PPARg:RXRa 30nM:10nM, anti-RXR (NR concentration 30 nM, RXRa partner concentration 10 nM). Description: PBM binding z-score (relative to random genomic background probes); higher = stronger binding; sequences stand for … in GC…GCGATTGACAGCGTAGAATGAAGG
In short, it runs like this: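 Custom Agilent 4×180K protein-binding microarrays carried double-stranded probes, each with a 34-nt variable region. These regions held direct-repeat seeds, single-nucleotide variants, half-site ablations and random human genomic background sequences. Ligand-free nuclear receptor dimers were incubated on the arrays for 1 h, antibodies against each partner (one per run) detected binding, and scanned fluorescence was regression-normalized. Binding z-scores take the random background probes as reference.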
With GCTCGGAGGACAAGGTCAAAGCTTTGTCCGTAGA, the PBM binding z-score amounted to 0.553.

The sequence GCTAGTTGGTCAGTAAAAGGCCACACACCGGTCG had a PBM binding z-score of -0.368.

CCTTACGGGTCACTGACCGGTTATAGCATTTGGA had a PBM binding z-score of 1.31.

On to CCTACTGGGCCACGAAGGGTCATTGATTCAGTGA, for which the PBM binding z-score turned out to be 1.17.

In the case of AGAATGAGGGCACGCTGAGTTGATAGCAGAGTAG, the PBM binding z-score is 0.921.

GCTAACAGGCCATTTGGGTCACTCAATGACGGGC came in with a PBM binding z-score of -0.624.

With TCGAGTAGGTTAGCGGCATTCAGAATGGCGTCGA, the PBM binding z-score was 0.448.

Consider TATACAGGGTTAAAGGCCAGAGTACGAATGTCGA, for which the PBM binding z-score was determined as 3.04.

As to CGAACTAGGTCTTCCAGGACAGTGAATACATTGA, the PBM binding z-score was -0.0415.

The sequence TTACCAAGGTGAGCTGAAGTCGTTGATCCAACTC had a PBM binding z-score of -0.185.

For CGTGCAAGGTCAAGGTCAGTGAAAGAGACTCGAA, the PBM binding z-score stood at 2.87.

The sequence CCGAGTAGGTTATGGGGCAATCAGGCAACGGTGA came in with a PBM binding z-score of 2.23.

The sequence GCAGACGGGTGAAACGCAGGTAACTCAGGGTGGC came in with a PBM binding z-score of -0.732.

TATAGAGGGTCAAAGGCCAGAGTACGAATGTCGA showed a PBM binding z-score of 5.22.

GATACAGGGTCAGCTATAGGCCAGAGTATGGAAA: the PBM binding z-score was found to be 0.857.

In turn, ATCTCTAGGTAAGACTCAGTTCAGGGAAGAACGC returned a PBM binding z-score of 0.337.

AATACAGGGTCATCGTAGGCCTGAGTACGCACAG yielded a PBM binding z-score of 2.71.

The sequence TCTTGTAGATCACAGGTTAAGAAAGCCGAAGCCT registered a PBM binding z-score of 3.81.
